Compound activity as filed in PubChem BioAssay.
GDH-TPI inh – counter-screen for M. tuberculosis FBA inhibitors: GDH-TPI coupled enzymes; GDH-TPI coupled enzyme counterscreen, NADH absorbance; inhibition, % at 4.8 µM; 360,000 tested, 1.2% active
DUSP3 inh – DUSP3 (human) phosphatase inhibition. 290,000 tested, 0.52% active. recombinant VHR phosphatase, pNPP absorbance. AID 1654. inhibition, % at 13.3 µM. P51452; in the data active = inhibition above about 50%
Target sequence (P51452 whole entry, looked up): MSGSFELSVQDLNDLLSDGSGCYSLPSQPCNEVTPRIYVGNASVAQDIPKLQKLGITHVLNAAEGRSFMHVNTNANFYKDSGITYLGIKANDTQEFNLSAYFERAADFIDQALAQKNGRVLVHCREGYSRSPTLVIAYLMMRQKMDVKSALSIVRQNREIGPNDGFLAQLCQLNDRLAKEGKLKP
RecA splice inh – Mtb RecA intein splicing inhibition; 290,000 tested, 0.75% active; cell-free RecA intein splicing, fluorescence; inhibition, % (concentration not given with the values); P9WHJ3; in the data active = inhibition above about 30%
FBA Mtb inh – Mtb fructose-bisphosphate aldolase inhibition; P9WQA3; purified M. tuberculosis FBA, fluorescence read-out; inhibition, % at 1 µM; 360,000 tested, 2.3% active; in the data active = inhibition above about 27%
Target sequence (P9WQA3 whole entry, looked up): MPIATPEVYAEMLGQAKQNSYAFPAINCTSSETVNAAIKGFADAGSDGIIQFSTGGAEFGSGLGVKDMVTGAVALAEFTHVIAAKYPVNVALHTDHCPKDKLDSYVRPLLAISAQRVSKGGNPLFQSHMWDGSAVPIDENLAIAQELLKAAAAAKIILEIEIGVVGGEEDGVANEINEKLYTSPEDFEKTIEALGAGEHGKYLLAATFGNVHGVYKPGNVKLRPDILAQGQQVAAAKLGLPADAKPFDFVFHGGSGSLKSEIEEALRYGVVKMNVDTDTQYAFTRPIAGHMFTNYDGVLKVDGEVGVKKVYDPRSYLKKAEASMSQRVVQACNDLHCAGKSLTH
CCHFV vOTU inh – CCHFV vOTU protease inhibition | Pep-AMC fluorescence | 370,000 tested, 0.55% active | inhibition, % at 11.5 µM
3CLpro inhibitor – SARS-CoV 3CLpro protease inhibition; P0C6X7; recombinant SARS-CoV 3CLpro, quenched FRET peptide cleavage; inhibition, % at 6 µM; 290,000 tested, 0.14% active; AID 1706; in the data active = inhibition above about 12%
A number is an active result; . = inactive; / = no result given; + = active, no number. Shown are actives, neighbours in structure and some others; about 4.7% of the full set was active somewhere. Rule as the data show it, unless noted: active = inhibition above about 30%; inactive = the rest.

SMILES | GDH-TPI inh | DUSP3 inh | RecA splice inh | FBA Mtb inh | CCHFV vOTU inh | 3CLpro inhibitor
O=C(NNc1nc2cc3c(cc2s1)OCO3)c1ccc(F)cc1 | . | . | . | . | . | .
N=c1c(C(=O)NCc2ccco2)cc2c(=O)n3ccccc3nc2n1CCc1ccccc1 | . | . | . | 126 | . | .
COc1ccc(N)cc1NC(=O)CN1CCCC1 | . | 59 | . | . | . | .
C[C@@H]1C(c2cccc(Cl)c2)=NN(c2ccccc2)[C@H]1C(=O)N1CCOC1=O | . | / | / | . | . | /
CS(=O)(=O)c1ccc2nc(NC(=O)c3ccccc3Cl)sc2c1 | . | . | . | . | . | .
N#Cc1ncc(-c2ccc3c(c2)OCCOCCOCCOCCO3)nc1C#N | . | . | 36 | . | . | .
Nc1c(C(=O)NCC2CCCO2)sc2nc3c(c(-c4ccco4)c12)CC/C3=C\c1ccco1 (stereo unspecified) | . | 101 | / | . | . | .
Cc1ccc(S(=O)(=O)N2[C@H](CC(=O)c3ccc(F)cc3)OC[C@@H]2C)cc1 | / | / | / | / | . | /
CCOc1cc(/C=N/Nc2nc(N3CCCC3)nc(N3CCCC3)n2)ccc1O | 36 | . | . | . | . | .
Cc1ccc(NC(=S)NC(C)CCc2ccccc2)cc1C (stereo unspecified) | . | . | . | . | . | .
N[C@@H]1CCCC[C@H]1N.O=C(O)C(=O)O.[Pt] | / | / | 50.5 | / | / | /
CSc1ccc(C(=O)C2CCCN(Cc3cccnc3)C2)cc1 (stereo unspecified) | . | 57.8 | . | . | . | .
Cc1c(-c2ccccc2)c(=O)oc2cc(O)ccc12 | . | . | . | + | . | .
Cc1ccc(NC(=O)COC(=O)/C=C/c2ccc(Br)o2)cc1S(=O)(=O)N(C)C | . | . | . | . | . | .
Cc1nc2c(C)cccn2c(=O)c1NC(=O)c1ccc2c(c1)OCO2 | . | / | . | . | . | /
FC(F)(F)c1cc(Cl)c2nc(-c3ccccc3)c(Cc3cccc(Cl)c3)n2c1 | / | / | / | / | 31 | /
COc1cc(/C=N/Nc2nc(C)cc(C)n2)ccc1O | 36 | / | / | . | . | /
CCCCN(C)C(=O)c1nc2ccccn2c1CN1CCN(C/C=C/c2ccccc2)CC1 | . | . | . | . | . | .
COC(=O)c1nc2nc(-c3cccs3)cc(C(F)(F)F)n2n1 | . | . | . | + | . | .
NC(=O)CSc1n[nH]c(=O)n1CCc1ccccc1 | . | . | . | . | . | .
Cc1cccc(C)c1NC(=O)C(C1CC1)n1c(-c2ccc(-c3ccccc3)cc2)nc2ccccc21 (stereo unspecified) | / | / | / | / | . | /
CCOC(=O)c1nnc2cc(C)nn2c1C | . | . | . | . | . | .
COc1ccc(C(=O)Oc2ccc3ccc(=O)oc3c2)cc1 | . | . | . | . | . | .
COc1ccc(/C(N)=N/OC(=O)c2cccc([N+](=O)[O-])c2C)cc1OC | . | . | . | . | / | .
CN(C)c1ccc(/C=C(/NC(=O)c2ccccc2Cl)C(=O)NCCN2CCOCC2)cc1 | 42 | . | . | . | . | .
SMILES | GDH-TPI inh | DUSP3 inh | RecA splice inh | FBA Mtb inh | CCHFV vOTU inh | 3CLpro inhibitor
CC[C@@]1(O)C(=O)OCc2c1cc1n(c2=O)Cc2cc3c(N)cccc3nc2-1 | 33 | . | . | . | . | /
COc1ccc(-c2cc(-c3ccccc3)nc(Cl)n2)cc1OC | 33 | 51 | . | . | . | .
Cc1c(C(=O)N2CCCCC2)c(S(=O)(=O)N(C)Cc2ccccc2)c(C)n1C | . | 54 | . | . | . | .
CCOC(=O)/C(=C\C=C\c1ccccc1)NC(=O)c1ccccc1 | 67 | . | . | . | . | .
c1csc(CN2CCNCC2)c1 | . | 56 | . | . | . | .
O=C(NCc1nc2ccccc2[nH]1)c1cccs1 | . | . | . | . | . | .
COC(=O)C1=C(C)N(Cc2ccccc2C(F)(F)F)C(=NCc2cccc(C(F)(F)F)c2)NC1c1ccc(F)cc1 (stereo unspecified) | / | / | / | / | . | /
O=C1NCCN1CCN1CCC(c2cn(-c3ccc(F)cc3)c3ccc(Cl)cc23)CC1 | / | / | / | / | . | /
CCCCc1cc(=O)oc2c(CN(CC)CC)c(O)c(Cl)cc12 | . | 52.3 | . | / | . | .
CCOC(=O)[C@@]12CCCC3=C1N(CCC3)C(=O)[C@H]2CC(=O)N1CCCC1 | / | / | / | / | . | /
Cc1cc(C)cc(N(CC(=O)NC2CCCCC2)C(=O)CCC(=O)Nc2cc(C)ccn2)c1 | . | . | / | . | . | /
CCc1cc(CNC(=O)C2CCC(=O)N(Cc3ccccc3F)C2)on1 (stereo unspecified) | . | / | / | . | . | /
COc1ccc(C(=O)Nc2cccc(/C=C/c3nc4ccccc4c(=O)[nH]3)c2)cc1 | 39 | . | . | . | . | .
CNC(=O)C1CC(=O)N/C(=N/N=C(\C)c2cccs2)S1 (stereo unspecified) | 37 | . | . | . | . | .
Clc1ccc(-c2nc3ncccn3c2Cl)cc1 | . | . | . | + | / | .
CCOP(=O)(OCC)c1nc(-c2cccc3ccccc23)oc1NCCc1ccc(OC)cc1 | . | . | . | 168 | . | .
Cc1cc(Br)c2nc(-c3ccc(F)cc3)c(Cc3cccc(Cl)c3)n2c1 | / | / | / | / | . | /
O=c1cccc2n1Cc1cc3ccccc3nc1-2 | 32 | . | . | + | . | .
O=C(CCc1ccccc1)N[C@H]1[C@H](OCc2ccccc2)CCC[C@@]12C(=O)N(Cc1ccccc1)c1ccc(-c3ccccn3)cc12 | / | / | / | / | . | /
CC(C)CNS(=O)(=O)c1ccc(CCC(=O)NC2CCCC2)cc1 | . | 52 | . | . | . | .
Cc1nc2c(S(=O)(=O)c3ccccc3)cnn2c(C)c1C | . | . | . | 43.6 | . | .
CC1CC(=O)C2=C(C1)Nc1nc3ccccc3n1C2c1cccnc1 (stereo unspecified) | . | . | . | 165 | . | .
CCOC(=O)C1CCN(C2=C(NS(=O)(=O)c3ccc(Cl)cc3)C(=O)c3ccccc3C2=O)CC1 | . | . | . | 129 | . | .
CN(Cc1ccccc1)C1=CC(=[N+]2CCCCC2)CC(C)(C)C1 | 68 | . | . | . | . | .
CCn1cc(/C=C(\NC(=O)c2ccccc2)C(=O)NCCN2CCOCC2)c2ccccc21 | 48 | / | / | . | . | /
SMILES | GDH-TPI inh | DUSP3 inh | RecA splice inh | FBA Mtb inh | CCHFV vOTU inh | 3CLpro inhibitor
O=C(Nc1ccc2c(c1)OCO2)N1CCN(Cc2ccco2)CC1 | . | . | . | . | . | .
CC(=O)N1CCCc2cc(S(=O)(=O)N3CCCC(C(=O)Nc4cccc(C)c4)C3)ccc21 (stereo unspecified) | . | 54.2 | . | . | . | .
COc1ccc(-c2cc(NC(=O)Cc3c[nH]c4ccccc34)ccc2Nc2cccnc2)cc1F | / | / | / | / | . | /
COC(=O)[C@]12C[C@H](CC(=O)N3CCSCC3)C(=O)N(Cc3ccccc3)C1=C[C@H](C(C)C)O[C@@H]2C1CC1 | / | / | / | / | . | /
COc1ccc(-c2nsc(C(=O)N(c3ccc(F)cc3)C(C(=O)NC3CCCC3)c3ccc(OC)cc3)c2N)cc1 (stereo unspecified) | 31.1 | . | . | . | . | .
O=C(NCc1ccccc1)[C@@H]1CCCN1C(=O)[C@H]1CCCN1C(=O)N1CCCCC1 | / | / | / | / | . | /
CC(C)CN1CCC(CN2C(=S)NC[C@@H]2Cc2ccccc2)CC1 | / | / | / | / | . | /
O=C(O)CCN1C(=O)/C(=C/c2ccc(-c3nc4ccccc4s3)o2)SC1=S | . | . | . | . | . | .
